The source made the active and inactive calls.
Key:
[1] = test system: Human papillomavirus type 1a protein E7 (residues 44-93); test: small molecules binding HPV E7 44-93 – biochemical, small-molecule microarray, residues 44-93, 635 nm fluorescence, primary screen (AID 1108); conditions: fluorescence 635 nm, higher = more signal;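 note: E7 fragment applied at 1 µg/mL in TBST for 1 h at 4 C; score combines spot fluorescence with its signal to noise ratio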
[2] = hepatitis C replication reporter changes, two-sided – Huh7 cells, luciferase reporter, HCV replication inhibitor project, primary screen (AID 1109); conditions: Huh7 HCV replicon luciferase reporter, 48 h; higher = more signal;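 note: huh7 hepatoma cells harbouring a luciferase neomycin HCV replicon reporter; luciferase luminescence as measure of HCV replicon replication; test concentration not given here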
[3] = target: Left-right determination factor 2 (Homo sapiens) (UniProt O00292); test: small molecules binding LEFTY2 protein – biochemical, small-molecule microarray, 635 nm fluorescence scan, primary screen (AID 1110); conditions: higher = more signal
Chain of Left-right determination factor 2 (Homo sapiens) (O00292 whole entry, looked up): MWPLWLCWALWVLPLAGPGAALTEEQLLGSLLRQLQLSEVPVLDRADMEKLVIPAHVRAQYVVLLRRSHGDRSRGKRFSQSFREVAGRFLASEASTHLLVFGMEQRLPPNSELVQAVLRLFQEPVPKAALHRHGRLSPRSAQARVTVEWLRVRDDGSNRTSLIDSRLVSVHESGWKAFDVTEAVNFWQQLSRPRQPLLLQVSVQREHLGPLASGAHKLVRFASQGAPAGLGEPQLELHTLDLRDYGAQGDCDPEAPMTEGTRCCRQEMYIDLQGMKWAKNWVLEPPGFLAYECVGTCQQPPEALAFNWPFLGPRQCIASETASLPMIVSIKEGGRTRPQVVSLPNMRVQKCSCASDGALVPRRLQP

[4] = target: Calmodulin-1 (Homo sapiens) (UniProt P0DP23); test: small molecules binding calmodulin-1 with EGTA – biochemical, small-molecule microarray, Cy5-labelled CALM1, profiling panel (AID 1111); conditions: Cy5-CALM1 binding fluorescence, higher = more signal;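 note: labelled calmodulin applied in Tris saline Tween buffer holding calcium plus EGTA and DTT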
[5] = target: Calmodulin-1 (Homo sapiens) (UniProt P0DP23); test: small molecules binding Ca-loaded calmodulin-1 – biochemical, small-molecule microarray, Cy5-labelled CALM1, plus calcium, artefact control for SMM control-protein annotation, profiling panel (AID 1112); conditions: Cy5-CALM1 binding fluorescence, higher = more signal;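 note: score merges spot fluorescence with signal to noise from triplicate slides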
[6] = probe aWnt5a binding to arrayed compounds – biochemical, biotinylated probe, 635/667 nm fluorescence, primary screen (AID 1113); conditions: small-molecule microarray, higher = more signal;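 note: score merges 667 nm fluorescence intensity with signal-to-noise per printed feature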
[7] = probe aShh binding to arrayed compounds – biochemical, biotinylated probe, 635/667 nm fluorescence, primary screen (AID 1114); conditions: small-molecule microarray, higher = more signal;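 note: probe is biotin-labelled aShh protein from a stem cell growth factor screen; measures binding of labelled protein to compounds printed on the slide; score merges feature fluorescence at 667 nm with signal-to-noise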
[8] = probe aNog binding to arrayed compounds – biochemical, biotinylated probe, 635/667 nm fluorescence, primary screen (AID 1115); conditions: small-molecule microarray, higher = more signal;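 note: probe is biotinylated aNog protein used at 0.15 µg/mL for 1 h at 4 C; z-score combines 667 nm fluorescence of each spot with its signal to noise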
[9] = target: Torsin-1A-interacting protein 1 (Homo sapiens) (UniProt Q5JTV8); test: compound microarray binding of lysate hLAP1 – cell lysate, small-molecule microarray, COS7 lysate, 635/667 nm fluorescence, primary screen (AID 1116); conditions: 635 nm fluorescence, higher = more signal
Chain of Torsin-1A-interacting protein 1 (Homo sapiens) (Q5JTV8 whole entry, looked up): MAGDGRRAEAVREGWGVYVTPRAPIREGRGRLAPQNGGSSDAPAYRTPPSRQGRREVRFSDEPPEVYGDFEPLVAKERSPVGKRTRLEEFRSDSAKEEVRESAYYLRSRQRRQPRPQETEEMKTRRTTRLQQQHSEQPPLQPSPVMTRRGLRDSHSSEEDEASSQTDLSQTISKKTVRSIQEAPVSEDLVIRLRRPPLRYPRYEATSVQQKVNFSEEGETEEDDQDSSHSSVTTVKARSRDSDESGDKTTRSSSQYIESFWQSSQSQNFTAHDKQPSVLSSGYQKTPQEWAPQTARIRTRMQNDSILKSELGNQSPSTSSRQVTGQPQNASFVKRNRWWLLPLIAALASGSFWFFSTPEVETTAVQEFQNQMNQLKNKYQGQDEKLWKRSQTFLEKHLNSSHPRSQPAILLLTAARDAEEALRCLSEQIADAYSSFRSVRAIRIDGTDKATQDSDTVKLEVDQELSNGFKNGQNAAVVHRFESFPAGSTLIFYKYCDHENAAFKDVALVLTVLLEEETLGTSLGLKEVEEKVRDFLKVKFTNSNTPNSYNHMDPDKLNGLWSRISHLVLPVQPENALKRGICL

[10] = target: Alpha-bungarotoxin (Bungarus multicinctus) (UniProt P60615); test: compounds binding labelled alpha-BTX control protein – biochemical, small-molecule microarray, Alexa647 label, 635/667 nm fluorescence, artefact control for SMM control protein annotation, profiling panel (AID 1117); conditions: alpha-BTX-A647 binding fluorescence, higher = more signal
Chain of Alpha-bungarotoxin (Bungarus multicinctus) (P60615 whole entry, looked up): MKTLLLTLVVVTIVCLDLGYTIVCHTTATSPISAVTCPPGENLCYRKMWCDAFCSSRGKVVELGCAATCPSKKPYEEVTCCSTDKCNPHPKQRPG

[11] = target: Albumin (Bos taurus) (UniProt P02769); test: compounds binding labelled BSA control protein – biochemical, small-molecule microarray, Alexa647 label, 635/667 nm fluorescence, artefact control for SMM control protein annotation, profiling panel (AID 1118); conditions: BSA-A647 binding, fluorescence 635 nm, higher = more signal;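 note: score merges 667 nm emission intensity and signal-to-noise per printed compound spot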
Chain of Albumin (Bos taurus) (P02769 whole entry, looked up): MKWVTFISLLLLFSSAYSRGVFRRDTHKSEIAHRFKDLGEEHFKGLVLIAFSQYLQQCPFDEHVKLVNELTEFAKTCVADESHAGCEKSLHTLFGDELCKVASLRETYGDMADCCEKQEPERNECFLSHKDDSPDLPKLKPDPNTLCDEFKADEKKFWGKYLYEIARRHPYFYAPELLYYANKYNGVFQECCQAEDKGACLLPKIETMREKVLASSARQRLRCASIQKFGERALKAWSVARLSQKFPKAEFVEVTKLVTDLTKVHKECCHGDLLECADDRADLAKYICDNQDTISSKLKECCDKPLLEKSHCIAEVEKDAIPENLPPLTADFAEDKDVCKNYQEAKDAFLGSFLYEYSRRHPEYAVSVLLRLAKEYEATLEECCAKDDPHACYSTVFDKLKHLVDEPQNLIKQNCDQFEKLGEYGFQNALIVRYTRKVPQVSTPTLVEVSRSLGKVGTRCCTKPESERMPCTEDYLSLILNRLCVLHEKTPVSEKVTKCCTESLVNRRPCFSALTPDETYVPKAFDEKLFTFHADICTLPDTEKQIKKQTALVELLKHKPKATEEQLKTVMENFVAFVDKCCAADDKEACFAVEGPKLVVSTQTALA

[12] = probe aXIP binding to arrayed compounds – biochemical, NeuroSMM set, 635/667 nm fluorescence, primary screen (AID 1119); conditions: small-molecule microarray, higher = more signal, called active from +8 up or from −8 down;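 note: probe is the protein aXip251-270 applied at 1 µg/mL to compound-printed slides; binding of probe to printed compounds measured as 667 nm fluorescence plus signal to noise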
[13] = probe aNOTCH3 binding on compound microarray – biochemical, small-molecule microarray, 635/667 nm fluorescence, primary screen (AID 1120); conditions: higher = more signal;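 note: probe is a biotin-tagged antibody raised against NOTCH3 rather than NOTCH3 protein; score merges spot fluorescence near 667 nm with spot signal to noise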
[14] = probe aNOTCH2 binding on compound microarray – biochemical, small-molecule microarray, 635/667 nm fluorescence, primary screen (AID 1121); conditions: higher = more signal;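 note: score merges feature fluorescence read at 667 nm with its signal to noise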
[15] = target: Carbonic anhydrase 2 (Homo sapiens) (UniProt P00918); test: compounds binding carbonic anhydrase 2 – biochemical, small-molecule microarray, Alexa647-labelled CAII, profiling panel (AID 1122); conditions: CAII-A647 binding fluorescence, higher = more signal
[16] = COS7 lysate on small-molecule microarray, probe aHis, 635 nm (AID 1123); conditions: COS7 cell lysate, fluorescence, higher = more signal;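 note: z-score combines 667nm fluorescence intensity with signal-to-noise per printed compound spot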
[17] = probe aLAP1 signal on lysate-treated microarray – cell lysate, small-molecule microarray, COS7 lysate, primary screen (AID 1124); conditions: probe aLAP1, fluorescence, higher = more signal;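 note: lysate comes from COS7 cells expressing LAP1 and is applied at 0.3 µg/mL; score merges spot fluorescence near 667 nm with signal-to-noise over triplicate slides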
[18] = test system: Sam68 (KHDRBS1); test: compounds binding KHDRBS1 protein – biochemical, small-molecule microarray, 635 nm fluorescence, primary screen (AID 1125); conditions: higher = more signal;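 note: score merges 667 nm channel intensity with signal to noise over triplicate slides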
[19] = test system: Chordin-like protein 2 (CHRDL2); test: compounds binding chordin-like 2 – biochemical, small-molecule microarray, 635 nm fluorescence, primary screen (AID 1126); conditions: fluorescence 635 nm, higher = more signal;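 note: printed compound slides probed with Chrdl2 protein at 4 µg/mL for 1 h at 4 C; score merges 667 nm emission intensity with signal to noise over three replicate slides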
[20] = target: Concanavalin-A (Canavalia ensiformis) (UniProt P02866); test: compounds binding concanavalin A lectin – biochemical, small-molecule microarray, Alexa647 label, 635 nm, artefact control for SMM control protein annotation, primary screen (AID 1127); conditions: ConA-A647 binding fluorescence, higher = more signal;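 note: z combines 667 nm emission intensity with signal-to-noise across three replicate slides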
Chain of Concanavalin-A (Canavalia ensiformis) (P02866 whole entry, looked up): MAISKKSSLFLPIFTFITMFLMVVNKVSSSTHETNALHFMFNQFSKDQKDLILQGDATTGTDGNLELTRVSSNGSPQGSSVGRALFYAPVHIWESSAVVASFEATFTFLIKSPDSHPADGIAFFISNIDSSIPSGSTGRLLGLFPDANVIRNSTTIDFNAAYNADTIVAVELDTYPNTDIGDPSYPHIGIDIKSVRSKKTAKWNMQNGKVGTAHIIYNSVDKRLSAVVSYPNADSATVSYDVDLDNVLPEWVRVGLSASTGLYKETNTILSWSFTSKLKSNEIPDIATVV

Row | SMILES | composite z-score [1] | z-score [2] | composite z-score [3] | composite z-score [4] | composite z-score [5] | composite z-score [6] | composite z-score [7] | composite z-score [8] | composite z-score [9] | composite z-score [10] | composite z-score [11] | composite Z-score [12] | composite z-score [13] | composite z-score [14] | composite z-score [15] | composite z-score [16] | composite z-score [17] | composite z-score [18] | composite z-score [19] | composite z-score [20]
1 | COC(=O)[C@H](C)NC(=O)CCC1CC(OC(=O)NCc2ccc3c(c2)OCO3)CC2(CCCC(COC(=O)NCc3cccc(C(F)(F)F)c3)O2)O1 (stereo not given in full) | 0.817 | -1.79 | 1.11 | 0.601 | -0.311 | -0.113 | 0.0756 | 0.33 | 0.794 | 0.446 | 0.133 | 0.298 (inactive) | -0.0014 | -0.133 | 0.424 | 1.08 | 0.234 | 1.02 | 0.301 | 0.746
2 | CCc1cc2c(nc1CC)CCN(CCC(C)=NOC[C@H]1O[C@H](c3ccccc3)C=C[C@@H]1Oc1ccc(OC)cc1)C2 | 0.371 | -3.16 | -0.0061 | -0.112 | 0.366 | -0.0944 | 0.0639 | -0.0065 | 0.76 | 0.292 | 0.184 | -0.0263 (inactive) | -0.0311 | -0.155 | 0.787 | 0.552 | 0.056 | 0.292 | -0.0913 | 0.208
3 | CCOC(=O)NN=C1C[C@@H](O)[C@@H](O)[C@@H]2[C@@H]3C(=O)N([C@@H](C)c4ccccc4)C(=O)[C@@H]3CC[C@H]12 | 0.171 | -0.789 | 0.0792 | -0.258 | -0.453 | -0.124 | -0.117 | -0.287 | 2.53 | -0.0914 | 0.0904 | -0.36 (inactive) | -0.0647 | -0.0424 | -0.119 | -0.156 | -0.111 | 0.338 | 0.183 | 0.297
4 | C[C@@H](c1ccccc1)N1C(=O)[C@H]2[C@H]3[C@H](O)[C@H](O)CC(=NO[C@@H]4O[C@H](CO)[C@@H](O)[C@H](O)[C@H]4O)[C@H]3CC[C@H]2C1=O | 0.668 | -0.087 | 0.414 | -0.222 | -0.461 | -0.196 | 0.147 | -0.206 | 0.163 | 0.556 | 0.0673 | -0.154 (inactive) | 0.0259 | 0.012 | -0.0193 | 0.0007 | 0.554 | 0.648 | 0.373 | 0.44
5 | O=C1[C@H]2[C@H]3[C@H](O)[C@H](O)CC(=NOC[C@@H](O)COCc4ccco4)[C@H]3CC[C@H]2C(=O)N1c1ccc(F)cc1F | -3.61 | -0.988 | 0.0845 | -1.3 | -1.07 | -0.282 | -0.504 | 1.39 | 0.346 | -0.59 | -0.0108 | -0.214 (inactive) | -0.291 | -0.146 | 0.823 | -0.823 | 0.0839 | -1.25 | -0.48 | -1.03
6 | COc1ccc(O[C@H]2C=C[C@@H](c3ccccc3)O[C@@H]2COC(=O)CCC(C)=NOC(C)CN2CCCc3nc(C)c(C)cc32)cc1 (stereo not given in full) | 1.31 | -1.81 | 0.646 | 0.0727 | -0.384 | -0.124 | 0.0278 | 0.109 | 0.4 | 0.463 | 0.247 | 1.32 (inactive) | 0.0013 | -0.106 | 0.21 | 0.676 | 0.304 | 1.31 | 0.43 | 1.01
7 | COC(=O)[C@@H]1CC[C@@H](C)[C@H](c2ccc(Br)cc2)N1 | -1.2 | -0.198 | 0.445 | -0.227 | -0.0163 | -0.136 | -0.226 | -0.247 | -0.0359 | -0.309 | -0.0822 | 0.644 (inactive) | -0.0111 | -0.0165 | -0.203 | 0.0852 | -0.117 | -0.8 | 0.202 | 0.0592
8 | CO[C@H]1COC(=O)CC=C[C@H](C)[C@@H](OC)COC(=O)[C@@H](C)NC(=O)CC=C[C@@H]1C | -2.13 | -1.42 | 0.962 | -0.857 | -1.55 | -0.119 | -0.367 | -0.274 | 0.12 | -0.352 | -0.614 | 0.611 (inactive) | -0.173 | -0.169 | -0.581 | -0.629 | 0.304 | -0.0974 | 1.47 | -0.897
9 | C[C@@H](c1ccccc1)N1C(=O)[C@H]2[C@H]3[C@H](O)[C@H](O)CC(=O)[C@H]3CC[C@H]2C1=O | 0.295 | -0.127 | 0.461 | 0.364 | -0.255 | -0.154 | -0.206 | -0.026 | -0.0326 | -0.0931 | 0.587 | -0.0023 (inactive) | -0.367 | -0.226 | -0.125 | 0.241 | 0.567 | 0.626 | 0.747 | 0.336
10 | C#CCCCON=C1[C@H]2CCn3c(=O)n(-c4ccccc4)c(=O)n3[C@H]2[C@H](O)[C@@H]2O[C@H]12 | 0.438 | -2.97 | 0.602 | -0.312 | -0.273 | -0.0792 | -0.0146 | -0.17 | -0.131 | 0.515 | 0.37 | -0.377 (inactive) | -0.0601 | -0.142 | -0.181 | -0.169 | -0.0252 | 0.131 | 0.609 | 0.184
11 | CO[C@H]1COC(=O)CC=C[C@@H](C)[C@H](NS(=O)(=O)c2ccc(C)cc2)COC(=O)CCC[C@@H]1C | 0.106 | -2.24 | 0.8 | -0.789 | -1.3 | -0.154 | -0.188 | -0.321 | 0.784 | 0.493 | -0.48 | -0.483 (inactive) | -0.0711 | -0.11 | -0.312 | -0.42 | 0.303 | 0.515 | 1.23 | -0.0177

— PubChem BioAssay
